Hits are enriched below; roughly 15% of the tested compounds scored in any of these assays.
Sm TGR inh: blocks Schistosoma mansoni thioredoxin glutathione reductase | Q962Y6 | purified TGR, DTNB reduction, TNB absorbance 405 nm | Potency, µM (titrated, usually from 114 µM), without a hit: at the top dose activity change, negative = inhibition, actives largely listed as inhibitors | actives 3% (n = 360,000) | AID 485364; also: potency is read from the fitted curve at half-maximal effect; % is scaled to controls: 0 for no effect and ±100 for the full control effect; nearly all actives have a fitted effect of over 60% in size
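Kinetic colorimetric format: TGR-catalysed, NADPH-driven DTNB reduction monitored via TNB absorbance. Enzyme dispensed at 20 nM; compound exposure 15 min at room temperature before reaction start.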
HCMV antiviral: human cytomegalovirus inhibition; HFF cells, HCMV-luciferase reporter, 72 h; hits give low values; activity change, negative = inhibition, % at 57.5 µM; AID 1259415; actives 4.5% (n = 410,000); in the data active = activity change below about -60%; inconclusive = no clear call, values can overlap the other calls; inactive = above about -39%; also: % is scaled to controls: 0 for no effect and ±100 for the full control effect
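Compounds were evaluated in HFFs infected with an HCMV luciferase reporter virus (MOI 1 PFU/cell). Luciferase in lysates collected 72 h post infection served as the replication measure.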
SARS PLpro yeast: inhibitors of SARS-CoV papain-like protease in yeast; S. cerevisiae expressing SARS-CoV PLpro, growth rescue; Potency, µM (doses to about 32.9 µM), for inactives: at the top dose activity, positive = growth rescue, usual class: activators; actives 0.19% (n = 330,000); AID 485353; calls by dose curve; also: potency is read from the fitted curve at half-maximal effect; 0% is about no effect; nearly all actives have a fitted effect of over 55% in size
Pf growth 96h: inhibits malaria parasite growth, 96 h; P. falciparum luciferase reporter growth, 96 h; Potency, µM (series often up to 28.7 µM), for the others: at the highest dose activity change, negative = inhibition, usual class: inhibitors; actives 6.9% (n = 320,000); also: potency is read from the fitted curve at half-maximal effect; % is scaled to controls: 0 for no effect and ±100 for the full control effect
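Compounds incubated with erythrocytes infected by luciferase-expressing P. falciparum (2% hematocrit, 0.05% parasitemia final) for 96 hours, 37 C in 5% CO2. Growth inhibition scored as decreased luciferase luminescence.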
Pf growth 48h: P. falciparum growth inhibition at 48 hours (one generation) | P. falciparum luciferase growth in erythrocytes, 48 h | Potency, µM (titrated, usually from 28.7 µM), without a hit: top-dose activity change, negative = inhibition, most hits filed as inhibitors | actives 5.9% (n = 310,000) | AID 504832; also: potency is read from the fitted curve at half-maximal effect; % is scaled to controls: 0 for no effect and ±100 for the full control effect
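Read-out is firefly luciferase luminescence from an integrated reporter in P. falciparum, so falling signal marks reduced parasite growth. Infected erythrocytes were at 2% hematocrit and 0.1% parasitemia (final) in Albumax-supplemented RPMI 1640.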
HCV inh: blocks hepatitis C virus; Huh7.5.1 HCVcc-Cre infection, luciferase reporter, 44 h; Potency, µM (titrated, usually from 41.8 µM), for inactives: at the top dose activity change, negative = inhibition, actives largely listed as inhibitors; actives 3.4% (n = 340,000); also: potency is read from the fitted curve at half-maximal effect; % is scaled to controls: 0 for no effect and ±100 for the full control effect
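Infectious HCV cell culture screen: compound-treated cells (1,000/well, pre-plated 4 h) are infected with HCVcc-Cre at roughly 0.5 moi and grown 44 h. Infection is quantified by luciferase signal after 15 min substrate incubation at room temperature.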
The depositor's hits bear a star; ? = inconclusive; · = no result given; ! = repeats disagree; [ ] = remark or other dose. Unless noted, calls follow the shape of the dose curve; as a rule, active = well fitted curve in the direction sought with a large enough effect; inconclusive = small, poorly fitted or top-dose-only effect, or another doubt; inactive = no such curve, though single readings can be large; an effect the other way counts as inactive or inconclusive.

SMILES | Sm TGR inh | HCMV antiviral | SARS PLpro yeast | Pf growth 96h | Pf growth 48h | HCV inh
CCCCN(C(=O)Cc1ccc(S(=O)(=O)N2CCOCC2)s1)c1c(N)n(CC(C)C)c(=O)[nH]c1=O | -8.3% | -13.0 | 3.0% | -0.5% | -29.3% | -0.1%
CCCSC(=S)c1c(C)[nH]n(-c2ccccc2)c1=O | ? | -79.0* | -2.2% | -13.6% | 0.5% | ?
O=S(=O)(c1ccccc1)c1nc(NCc2ccccc2)sc1Cl | -10.2% | -70.3* | -6.4% | 11.2% | ? | -14.6%
CCn1c(SCC(=O)Nc2ccc(OC)cc2OC)nc2nc3c(cc2c1=O)COC(C)(C)C3 | 0.3% | ? | 3.4% | 8.28µM* | ? | ?
Cn1c(=O)c2[nH]c(CCCCCCCCc3nc4ccccc4[nH]3)nc2n(C)c1=O | · | -91.2* | · | · | · | ?
Cc1ccc(O)c(N/C=C/C(=O)c2ccc(F)cc2)c1 | -13.9% | -31.7 | -3.4% | ? | -17.2% | ?
O=C(COc1ccc(F)cc1Cl)Nc1nc(-c2ccccn2)cs1 | -6.4% | -81.6* | 3.1% | 13.1µM* | ? | ?
Cc1ccc(C)c(NC(=O)Cc2nc(CCl)cs2)c1 | 0.0% | ? | -7.4% | ? | 14.7µM* | -2.8%
O=C(O)CN1CCN(Cc2ccc(Cl)cc2)C1=O | -1.8% | 71.5 | -11.2% | 0.0% | 6.6% | -11.8%[0.335 µM]
Cc1nnc(Nc2ccc(C(=O)O)cc2)[nH]c1=O | 0.8% | ? | 2.6% | 3.4% | 3.6% | 4.5%
COc1ccc(NC(=O)COc2cccc3c2OC(C)(C)C3)cc1OC | -5.0% | ? | -20.5% | ? | -26.9% | 6.31µM*
COc1ccc(-c2cc(C(F)(F)F)n3ncc(C(=O)N4CCCCC4c4cccnc4)c3n2)cc1 (stereo unspecified) | -2.7% | ? | 0.1% | -11.8% | 2.94µM* | ?
O=C(CCCCCn1nnc2ccccc2c1=O)Nc1ccccc1Cl | -6.7% | 5.3 | 1.4% | -15.7% | 17.9% | -8.4%
CCOc1ccccc1CN1CCNC(=O)C1CC(=O)NCc1nc(C)cs1 (stereo unspecified) | ? | 28.8 | ? | 9.28µM* | 4.7% | ·
CCOC(=O)c1cnn2c(C(F)(F)F)cc(-c3ccc(Br)cc3)nc12 | 39.8µM* | 1.1 | · | · | · | ·
Brc1cccc(-c2nn(-c3ccccc3)c3c2cnc2cc4c(cc23)OCO4)c1 | -9.4% | 11.6 | · | · | · | ·
Cc1cnc(NC(=O)COc2cccc3c2OC(C)(C)C3)s1 | 10.2% | -87.7* | 7.3% | -4.9% | 4.9% | ?
Cc1ccc(-c2nc(NCCCO)c3ccccc3n2)cc1 | -12.3% | 109.0 | -0.3% | 33.2% | -2.6% | ?
COc1ccc(C(=O)c2sc3nc(C)cc(-c4cccs4)c3c2N)cc1OC | -5.8% | -60.9* | -7.9% | ? | ? | ?
Cn1c(NCc2ccccc2)nc2c1c(=O)n(Cc1ccc(Br)cc1)c(=O)n2C | 10.5% | -27.8 | -4.8% | 77.4% | ? | ?
C=CCNC(=O)C1CCN(S(=O)(=O)c2ccc(Br)cc2)CC1 | 3.7% | -17.2 | 10.1% | · | 10.4µM* | -15.4%
COc1ccc(-c2cc(C(F)(F)F)n3nc(C(=O)NCc4ccco4)cc3n2)cc1 | ? | -34.7 | 4.8% | ? | 9.28µM* | ?
Cc1cc(N2CCN(C)CC2)nc2ccc(NC(=O)Nc3ccccc3Cl)cc12 | 3.2% | -99.8* | · | · | · | ·
COc1ccccc1-n1cc(-c2ccccc2)c2c(=S)nc[nH]c21 | 6.8% | -68.7* | 12.2% | ? | 13.1µM* | 5.2%
CCOC(=O)C1CCN(C(=O)CN(c2ccc(OC)cc2)S(=O)(=O)c2c(C)noc2C)CC1 | 0.0% | 35.2 | -4.8% | 43.5% | · | 3.5%
SMILES | Sm TGR inh | HCMV antiviral | SARS PLpro yeast | Pf growth 96h | Pf growth 48h | HCV inh
Cn1c(=O)c2[nH]c(CCCCc3nc4ccccc4[nH]3)nc2n(C)c1=O | · | -15.1 | · | · | · | 17.0%
Cc1ccc2c(c1)C(O)(C1C(=O)N(C)c3ccccc31)C(=O)N2Cc1ccccc1 (stereo unspecified) | · | -17.2 | · | · | · | ·
COc1ccc(S(=O)(=O)c2snnc2C)cc1 | 0.0% | ? | -0.5% | 14.3% | · | 7.8%
CCOC(=O)Nc1ccc(S(=O)(=O)Nn2cnnc2)cc1 | 1.4% | 14.7 | 22.4µM* | -0.6% | -10.3% | 17.5%
CCc1nnc(NC(=O)CCC(=O)N2CCC(Cc3ccccc3)CC2)s1 | 0.0% | -12.0 | 1.3% | 10.4µM* | -29.8% | 2.3%
COc1ccc(N2CCN(C(CNS(=O)(=O)c3ccccc3)c3ccccc3)CC2)cc1 (stereo unspecified) | -10.0% | -3.8 | -3.7% | -12.2% | -21.0% | -25.5%
O=C(N/N=C/c1ccc(O)cc1)c1cc(C23CC4CC(CC(C4)C2)C3)[nH]n1 | 0.8% | 0.0 | 0.7% | -26.8% | -25.0% | -15.3%
CCCCNc1ncnc2[nH]ncc12 | · | -28.6 | · | · | · | -16.5%
O=C(CN1C(=O)C2(SCC(=O)N2c2cccc(Cl)c2)c2ccccc21)NCc1ccccc1 (stereo unspecified) | 25.9% | -19.1 | · | · | · | ·
CCCCn1c(C)cc2c(c1=O)C1O[C@](c3ccsc3)(Cc3cc(OC)c(OC)cc31)O2 | ? | · | 0.7%[6.58 µM] | ? | ? | ·
CCCN(c1ccccc1C(=O)O)S(=O)(=O)c1ccc2c(c1)n(C)c(=O)n2C | 6.9% | 14.5 | -0.6% | 0.828µM* | -17.2% | 11.4%
CCC(=O)NCc1ccc2[nH]c(C)cc2c1 | 28.2µM* | 74.9 | 0.4% | ? | 19.5% | 13.0%
CC1CCc2c(c3ccccc3n2C(=O)CCl)C1 (stereo unspecified) | 8.91µM* | -13.3 | 4.1% | -28.3% | 8.8% | ?
CC(C)NC(=S)N/N=C/c1c[nH]c2ccccc12 | -18.4% | ? | 15.0% | 26.8% | ? | -5.8%
CCC(C)(C)NC(=O)C(c1ccc(OC)cc1)N(Cc1cccs1)C(=O)CCC(=O)Nc1cc(C)on1 (stereo unspecified) | -8.3% | -12.1 | 7.2% | 3.4% | 10.4µM* | ?
CC(=O)n1cc([C@H]2C=C(C(N)=O)O[C@@H](OCc3ccc(CO)cc3)C2)c2ccccc21 | · | 9.7 | · | · | · | 2.82µM*
COc1ccc(NC(=O)CSc2nc3c(oc4ccccc43)c(=O)n2Cc2ccco2)cc1Cl | 1.6% | -97.8* | · | · | · | ·
CCCCN(C(=O)COC(=O)COc1c(C)cc(C)cc1C)c1c(N)n(CCC)c(=O)[nH]c1=O | 0.1% | 19.4 | 3.1% | 1.6% | 3.4% | -17.2%
CC(=O)c1ccc(N2CCN(C(=O)c3cccs3)C(C)C2)c(F)c1 (stereo unspecified) | -21.5% | 14.5 | 2.1% | 178.8% | -0.4% | 0.9%
Cc1ccc(S(=O)(=O)NN=Cc2ccccc2Cl)cc1 | · | 12.1 | · | · | · | ·

Source: PubChem (National Center for Advancing Translational Sciences (NCATS))
